This excerpt belongs to a sample that is enriched for hits.
Pf Dd2 growth: qHTS Primary assay for Inhibitors of Plasmodium falciparum Dd2 growth in vitro; Potency, µM (highest dose often 28.9 µM), hits mostly inhibitors; AID 1347417, 2020; P. falciparum Dd2 growth, SYBR Green, 72 h; hit rate 4.3% among 120,000; active means well fitted inhibition curve with a large enough effect; further: nearly all actives have a fitted effect of over 65% in size
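Readout: SYBR Green fluorescence, 485 nm excitation, 535 nm emission, after ~16 h lysis at 37C. Before that, Dd2-infected red cells (2.5% hematocrit) grew 72 h with compound, 29 uM top final concentration.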
Numbers stand for hits; - = inactive; [ ] = remark or other dose.

SMILES	Pf Dd2 growth
O=C1[C@@H]2C[C@@H](CN2C(=O)C2CC2)Oc2ccccc2N1Cc1ccc(OC(F)(F)F)cc1	-
CC1(C(=O)Nc2cccc(C(F)(F)F)c2)Cc2ccccc2C(=O)O1 (stereo not drawn)	-
CCn1ncc(CN2CCCN(Cc3ccncc3)C(c3ccccc3)CC(=O)NCC2)c1C (stereo not drawn)	-
COc1cccc(NC(=O)Nc2cc(-c3cn4cccnc4n3)ccc2C)c1	-
N#Cc1cccc(CN2Cc3[nH]cnc3C[C@H]2C(=O)NCc2ccco2)c1	-
N#Cc1ccc(CN2CCC(N3CCOC3=O)CC2)cc1	-
O=C(Cc1ccccc1F)Nc1ccc2c(N3CCCCC3)ncnc2c1	13µM
Cc1cc(F)cc(CN2CCc3nc(C(=O)NCC4CC4)oc3CC2)c1	-
CC(=O)N1C[C@@H](Oc2ccccc2)C[C@@H]1C(=O)N1CCOCC1	-
COc1ccc(-c2ccc3nc(-c4cc(F)cc(F)c4)oc3c2)c(OC)c1OC	-
CCN1C[C@@H]2C(C(=O)Nc3cccc(Cl)c3)=NO[C@@H]2C1	-
O=C1CCN(C(=O)C2CCN(C(=O)CC3CCCC3)CC2)CCCCCCN1	-
O=C(c1ccccc1Br)N1CC(n2cc(COc3ccc(F)cc3)nn2)C1	11µM
Cc1cc2[nH]c(=O)c(=O)[nH]c2cc1S(=O)(=O)N1CCN(c2cccc(C)c2C)CC1	7.94µM
O=S(=O)(Nc1ccc(Br)cc1F)c1ccc2nc(-c3ccccc3)[nH]c2c1	-
COc1ccc(CCc2nc3nccc(-c4ccccn4)n3n2)cc1	-
Cc1csc2nc(COC(=O)CNC(=O)c3ccccc3)cc(=O)n12	-
Cc1ccc(Cn2c(=O)n(Cc3ccco3)c(=O)c3sc4ccccc4c32)cc1	-
CCc1nn2c(=O)cc(COC(=O)C(c3ccccc3)c3ccccc3)nc2s1	-
O=C(CN1CCNCC1)NCc1nc(-c2cccc(F)c2)c(-c2ccccn2)[nH]1	-
O=C(NC1CCCC1)c1ccc2c(=O)n(Cc3ccccc3)c(SCc3ccc([N+](=O)[O-])cc3)nc2c1	3.16µM
O=C(Nc1cc(Cl)ccc1Cl)c1ccc2c(c1)N(Cc1cccc(Cl)c1)C(=O)c1ccccc1S2=O (stereo not drawn)	4µM
COCCC(=O)N1CCCCCCNC(=O)CC1c1ccccc1 (stereo not drawn)	-
O=S(=O)(Cc1ccccc1)NC[C@H]1Cn2c(-c3ccc(Cl)cc3)cnc2CO1	-
CCc1ccc(OCCCn2c(-c3ccc(Cl)cc3)nc3ccccc3c2=O)cc1	-
SMILES	Pf Dd2 growth
O=C(NCc1ccccn1)c1csc(N2CCN(c3ccccc3)CC2)n1	-
COc1ccc(-c2nn(-c3ccccc3)cc2CN2CCN(C)C(C)C2)c(F)c1 (stereo not drawn)	11µM
COc1ccc(-c2cc(C[C@H]3CNCC[C@H]3CC(=O)N3CCN(c4ccccc4)CC3)no2)cc1	-
CCOc1cccn2c(=O)c(-c3cc(C)n(-c4ccc(Cl)cc4)n3)c(C)nc12	-
COCCCNC(=O)N1CCCN(S(C)(=O)=O)C(c2ccccc2)CC(=O)NCC1 (stereo not drawn)	-
O=C(c1ccc(Cl)cc1)N1CC2(CCN(Cc3c[nH]c4ccccc34)CC2)Cc2ccccc21	2.51µM
Cc1ccc(C2Cn3nnc(C(=O)N4CCC(C(=O)NC5CCc6ccccc65)CC4)c3CO2)cc1 (stereo not drawn)	-
O=C(NCC1Cn2cccc2C(=O)N1Cc1ccccc1)c1ccncc1 (stereo not drawn)	-
COC[C@H]1CCCN1C(=O)CC[C@H]1CNC(=O)[C@@H]2[C@@H](CCN2Cc2ccccc2)N1C	-
COc1ccccc1C(=O)N1CCC(N2Cc3ccccc3C2=O)CC1	-
COc1ccc(OC)c(NC(=O)CSC2=Nc3ccccc3C3=NC(CC(=O)NCc4ccco4)C(=O)N23)c1 (stereo not drawn)	-
Cc1ccc(CN2CC[C@H]3C(=O)NCCCCCCN(Cc4ccncc4)[C@@H]3C2)o1	-
CCOc1cccc(CC(=O)NCc2ccc3c(c2)CCN3C(C)=O)c1OCC	-
O=C1CCCc2occ(C(=O)N3CC(=O)N(Cc4ccccc4)CC(OCc4ccccn4)C3)c21 (stereo not drawn)	-
COCCNC(=O)c1ccc(OC)cc1OC1CCN(Cc2cccc3cccnc23)CC1	-
CN1CCC(Oc2nccnc2N2CCc3ccccc3C2)C1 (stereo not drawn)	8.9µM
COC(=O)c1nnn(-c2cccc(C)c2)c1C(=O)OC	-
Cc1ccc(NC(=O)Cn2c(-c3ccc(F)cc3)nc(C)cc2=O)c(Cl)c1	-
COc1ccc(Cl)cc1NC(=O)c1c(NCc2cccs2)sc2c1CCC(C)C2 (stereo not drawn)	12.6µM
O=C1Cc2c(-c3cccc4ccccc34)n[nH]c2CN1Cc1ccccn1	-
Cc1ccc(C(=O)N[C@@H]2CN(C3CCOCC3)C[C@H]2CN(C)C)cc1F	-
O=C(Nc1ccccc1)N[C@H]1C[C@H]2C(=O)NC[C@@H](CCC(=O)N3CCCCC3)N2C1	-
CC(C)(Oc1nn(CC2CCOCC2)c2ccccc12)C(=O)NCC1CCOCC1	-
CC1(C)N=C(SCc2ccc(Cl)cc2)c2ccccc2N1	-
COC(=O)C1CCCN1C(=O)c1c(C)oc2c1CN(Cc1ccc(C)cc1)CC2 (stereo not drawn)	-
SMILES	Pf Dd2 growth
Oc1ccc(-c2nc(C3CC3)nc3c2CN(Cc2cncs2)CC3)cc1	-
CC(C)C(=O)NCC(c1ccc2c(c1)OCO2)N1CCN(c2ccccc2)CC1 (stereo not drawn)	-
Cc1ccccc1CN1C(=O)c2ccccc2S(=O)c2ccc(C(=O)NCc3ccccc3)cc21 (stereo not drawn)	-
COCC1CN(C)CC12CCN(Cc1ccc(F)c(Cl)c1)CC2 (stereo not drawn)	5.01µM
CCOCC(=O)N1CCC2(CC1)CC(Cc1nc(-c3ccncc3)no1)CCO2 (stereo not drawn)	-
Cc1cc(Nc2ccc(F)cc2F)nc(-n2nc(C)cc2C)n1	-
COc1ccc(C2(C(=O)N3[C@@H]4CC[C@H]3CC(NC(=O)c3cnc(C)cn3)C4)CC2)cc1 (stereo partly drawn)	-
CC(=O)c1ccc(NC(=O)CC2Nc3cc(C)c(C)cc3NC2=O)cc1 (stereo not drawn)	5µM
c1cncc(-c2nnc([C@H]3CCN(Cc4c[nH]c5ccccc45)C3)o2)c1	-
O=C1[C@H]2CN(Cc3ccc(Cl)cc3)C[C@H]2C(=O)N1Cc1ccc2c(c1)OCO2	-
COc1ccc(-c2noc(CNC(=O)c3cc(OC)c(OC)c(OC)c3)n2)cc1	-
Cc1cccc(CN2CCCCCNC(=O)[C@@H]3CCC[C@@H]32)c1	-
COc1ccc(NC(=O)CN2CCN(S(=O)(=O)c3ccc(Br)cc3)CC2)cc1	-
COc1ccc(N2CCN(c3ncccc3-c3nc(-c4ccccc4C)no3)CC2)cc1	-
Cc1ccc(CSc2nc3ccncc3n2Cc2nc(-c3ccc(Cl)cc3)oc2C)cc1	-
Cc1ccc(Cn2c(=O)n(Cc3ccc(C(=O)NC4CCN(Cc5ccccc5)CC4)cc3)c(=O)c3ccccc32)cc1	-
CC1=C(C(=O)Nc2ccccc2)C(c2cc(Br)ccc2F)n2ncc(C(=O)Nc3ccccc3)c2N1 (stereo not drawn)	1.12µM
CCc1ccccc1NC(=O)c1nc(-c2ccncc2)no1	-
CCc1ccc(CNC(=O)c2nnn3cc(C)[nH]c(=O)c23)cc1	7.94µM
Cc1noc(C)c1CO[C@H]1CCOC[C@H]1NC(=O)CCCc1cn[nH]c1	-
O=C(c1ccccc1)N1CCc2sc(C(=O)N3CCN(c4ccccc4)CC3)cc2C1	-
